From PubChem BioAssay (EPA / NIEHS)
Activity calls are given as the source filed them. The calls were made as follows: active = hit-call score of the fitted dose curve at least 0.9, where 1 is the maximum; inactive = score below 0.9.

read-out: KRT18 (gene 3875); experiment: BSK_BE3C_Keratin818: BioMAP Diversity Plus: BE3C Assay for Keratin 818 Biomarker Activity (AID 2284282); conditions: primary human bronchial epithelial cells
Experimental: BSK_BE3C is a cell-based, multiplexed-readout assay that uses bronchial epithelial cell, a human lung primary cell, with measurements taken at 24 hours after chemical dosing in a 96-well plate.BSK_BE3C_Keratin818 is an assay component measured in the BSK_BE3C assay. It measures Keratin 8/18 antibody related to regulation of gene expression using ELISA technology.Data from the assay component BSK_BE3C_Keratin818 was analyzed at the endpoint, BSK_BE3C_Keratin818, in the positive analysis fitting direction relative to DMSO as the negative control and baseline of activity. Using a type of binding reporter, gain or loss-of-signal activity can be used to understand protein changes. To generalize the intended target to other relatable targets, this assay endpoint is annotated to the 'cell adhesion molecules' intended target family, where the subfamily is 'keratin'.
The levels of cell surface (or secreted, indicated by the prefix "s") biomarker endpoints were measured by ELISA. Overt cytotoxicity to cells in confluent adherent cultures (all systems other than the BT system) was assessed by measuring total protein levels using sulforhodamine B (SRB) staining in parallel cultures at the time of biomarker measurements, indicated as SRB endpoints. For proliferation assays for adherent cell types, individual cell types are cultured at sub-confluence and relative cell numbers quantified by SRB staining at time points optimized for each system (48 h: 3C and CASM3C systems; 72 h: BT and HDF3CGF systems; 96 h: SAg system). SRB was performed by staining cells with 0.1% SRB after fixation with 10% TCA and reading wells at 560 nm.Viability and proliferation of PBMC (T cells) was quantified by Alamar Blue reduction for the SAg and BT systems. For PBMC viability (referred to as PBMC Cytotoxicity within the assay endpoint names), cells were plated (75,000/well in a 96-well plate) and then chemical samples added for 1 h before addition of activators, SEB and TSST-1 (20 ng/mL final concentration each). Cells were incubated for 90 h. Then, Alamar Blue (20 uL/well) (Invitrogen, Cat DAL1100) was added for 6 h, and the plates were read with a fluorescence microplate reader at 546/580 nm (excitation/emission). For PBMC proliferation, cells were plated and activated as above but incubated for only 16 h prior to addition of Alamar Blue. Plates were read after 6 h.

Row | Structure (SMILES) | outcome
1 | CCCCN(CCO)CCO | inactive
2 | CC(C)(CO)CO | inactive
3 | c1ccc(OCCOc2ccccc2)cc1 | inactive
4 | O=C(O)C(F)(F)C(F)(F)C(F)(F)C(F)(F)C(F)(F)C(F)(F)C(F)(F)C(F)F | inactive
5 | CC(C)CCCC(C)(C)O | inactive
6 | OCC(F)(OC(F)(F)C(F)(OC(F)(F)C(F)(F)C(F)(F)F)C(F)(F)F)C(F)(F)F (stereo not drawn) | inactive
7 | CC(=O)c1ccc(C)cc1 | inactive
8 | O=S(=O)(O)C(F)(F)C(F)(F)OC(F)(F)C(F)(F)F | inactive
9 | CCCO[Si](OCCC)(OCCC)OCCC | inactive
10 | O=C(O)C(F)(F)OC(F)(F)C(F)(F)OC(F)(F)C(F)(F)C(F)(F)C(F)(F)F | inactive
11 | CCn1cc(C(=O)O)c(=O)c2ccc(C)nc21 | inactive
12 | C=C(F)C(=O)OC(C(F)(F)F)C(F)(F)F | inactive
13 | C=C(C)C(=O)OCCC(F)(F)C(F)(F)C(F)(F)C(F)(F)C(F)(F)C(F)(F)C(F)(F)C(F)(F)F | inactive
